GPR151 ag: activates the human receptor GPR151. 650,000 compounds, 1% hits. Q8TDV0. PathHunter beta-arrestin GPR151 cells, luminescence. activation, % at 11.2 µM; in the data active = activation above about 4.9%;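 also: 0% = median of compound wells and 100% = cells with positive control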
TEAD-YAP block: TEAD-YAP interaction inhibition | 640,000 compounds, 1.4% hits | inhibition, % at 9.12 µM | HEK-TIYL cells, TEAD-Gal4/YAP UAS-luciferase luminescence; in the data active = inhibition above about 32%;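 also: 0% = median of test compound wells and 100% = reference inhibitor wells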
FBW7 act: human FBW7 E3 ligase activation, primary screen; normalized activity (activation), % at 26.1 µM; Q969H0; 650,000 compounds, 0.13% hits; AlphaScreen FBW7–phospho-cyclin E peptide binding, activator screen; AID 1259310; in the data active = normalized activity above about 1.9%;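 also: purified mutant Fbw7 with reduced substrate affinity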
Target sequence (Q969H0 whole entry, looked up): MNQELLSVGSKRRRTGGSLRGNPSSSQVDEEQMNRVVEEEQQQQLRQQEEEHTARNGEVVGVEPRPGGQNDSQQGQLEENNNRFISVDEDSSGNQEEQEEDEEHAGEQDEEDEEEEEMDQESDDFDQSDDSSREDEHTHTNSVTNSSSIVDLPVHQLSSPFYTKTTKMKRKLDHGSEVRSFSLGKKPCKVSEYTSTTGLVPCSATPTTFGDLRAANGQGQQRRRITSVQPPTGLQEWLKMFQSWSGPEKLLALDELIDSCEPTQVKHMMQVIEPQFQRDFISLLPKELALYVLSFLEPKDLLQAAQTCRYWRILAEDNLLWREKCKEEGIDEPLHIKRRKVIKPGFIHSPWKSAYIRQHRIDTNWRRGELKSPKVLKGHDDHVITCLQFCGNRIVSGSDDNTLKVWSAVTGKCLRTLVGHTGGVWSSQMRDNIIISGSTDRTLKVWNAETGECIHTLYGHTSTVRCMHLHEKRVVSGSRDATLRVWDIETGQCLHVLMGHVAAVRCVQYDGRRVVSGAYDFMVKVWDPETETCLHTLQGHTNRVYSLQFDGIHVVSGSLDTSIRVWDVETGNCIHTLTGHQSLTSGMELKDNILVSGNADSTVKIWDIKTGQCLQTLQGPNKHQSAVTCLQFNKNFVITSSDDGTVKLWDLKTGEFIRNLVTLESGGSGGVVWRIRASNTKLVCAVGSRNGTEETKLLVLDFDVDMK
MITF inh: blocks human microphthalmia-associated transcription factor; inhibition, % at 2.6 µM; O75030; 650,000 compounds, 0.91% hits; AlphaScreen MITF homodimerization, bead proximity signal; in the data active = inhibition above about 50%;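 also: 0% = vehicle wells with protein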
Numbers without * were called inactive. In the library only some 3.4% were active in any assay of this set; here they are far more common.

SMILES | GPR151 ag | TEAD-YAP block | FBW7 act | MITF inh
CCOC(=O)c1c(-c2ccc(OCC)cc2)csc1NC(=O)/C=C/C(=O)O | -1 | 48* | 0 | 16
CCN(CC)CC(=O)Nc1c2c(nc3ccccc13)CCCC2 | 0 | -1 | 0 | 44
CC1CC(C)CN(C(=O)Cn2c(SCC(=O)NC(C)C)nc3ccccc32)C1 (configuration not stated) | 1 | -2 | 0 | 12
O=C(NCc1ccco1)c1ccc2cncc(-c3cc4ccccc4o3)c2n1 | 0 | 54* | 0 | 3
CC(C)(C)C1CCC(C(=O)OCC(=O)NC2CC2)CC1 (configuration not stated) | 1 | 10 | 0 | 3
O=C(Nc1ccc2nc3[nH]c(=O)[nH]c(=O)c3nc2c1)c1ccccc1 | -1 | 16 | 1 | 5
CCC(=O)Nc1nc2c(Cl)ccc(Cl)c2s1 | 3 | -5 | 0 | -8
CC(C)(C)OC(=O)N/N=C\c1cccs1 | -1 | -27 | 5.6* | 4
CC1=NOC(=O)/C1=C\c1ccc(-c2ccc(Cl)c(C(=O)O)c2)o1 | 0 | -1 | 0 | 15
c1cc(-n2cnc3c(NCCN4CCOCC4)nc(Nc4ccc(N5CCOCC5)cc4)nc32)cs1 | 1 | 62* | 0 | -17
COc1cccc(C2CC(c3c(O)cc(C)oc3=O)=NCCS2)c1OC (configuration not stated) | 2 | 42* | 0 | -9
CC1(C)CC(=NNC(=O)c2n[nH]c3c2CCC3)CC(C)(C)N1 | 3 | 62* | 0 | 4
CN(C(=O)c1cc(COc2cccc3cnccc23)on1)C1CCCCC1 | -1 | 43* | 0 | -9
CC(=O)c1ccc(N=Cc2nc(-c3ccc(Cl)cc3)oc2O)cc1 | -2 | -7 | 0 | -9
CCCCSc1nnc2c(n1)OC(c1cccc(C)n1)N(C(C)=O)c1ccccc1-2 (configuration not stated) | 0 | 4 | 0 | -5
CCN1C=CC(=C2C(=O)c3ccccc3C2=O)C=C1 | -6 | 95* | 0 | -18
N#Cc1ccccc1CN1C(=O)C(=O)c2ccccc21 | 2 | 5 | 0 | 9
O=C(NCC1CCCN(Cc2cccn2-c2ccccn2)C1)c1n[nH]c2ccccc12 (configuration not stated) | 1 | 70* | 0 | 17
CCC(C)C(=O)NCc1nnc2n1CCN(Cc1ccc(OC)cc1O)CC2 (configuration not stated) | 1 | -3 | 0 | -7
COc1cccc(C2=CC(c3ccc(OC)c(OC)c3OC)n3ncnc3N2)c1 (configuration not stated) | 1 | -12 | 0 | -9
CN1C(=O)/C(=C/c2cc(Cl)ccc2O)NC1=S | 2 | 62* | 0 | -7
O=C(Nc1ccccc1[N+](=O)[O-])c1cc(-c2cccc(Br)c2)nc2ccccc12 | 0 | 0 | 1 | 10
CN1c2ncccc2C(=O)NC12CCN(C(=O)CN1CCCC1=O)CC2 | 1 | -6 | 0 | -2
CC(C)COC(=O)c1ccc(NC(=O)COc2ccc(Br)cc2)cc1 | 1 | 35* | 0 | 0
CCC(=O)NC(c1ccc(Cl)cc1)c1ccc2cccnc2c1O (configuration not stated) | 0 | 95* | -1 | 32
SMILES | GPR151 ag | TEAD-YAP block | FBW7 act | MITF inh
O=C(O)c1cc(O)c(O)c(O)c1 | 1 | 1 | 0 | 76*
Cc1cc(C)c2c3c1C1C=CCC1CN3C(C(=O)O)C1CC=CC21 (configuration not stated) | 0 | -2 | 2.5* | 25
Cc1cc(NC(=O)c2ccc(S(=O)(=O)NC3CC3)cc2)c2cc(F)cc(F)c2n1 | -1 | 48* | 0 | -11
Nc1ccc2nc(SCC(=O)Nc3ccccc3)sc2c1 | 2 | -38 | 0 | 4
CC(C)n1cc(/C=C2/NC(=O)N(Cc3ccc(F)cc3)C2=O)c2ccccc21 | 1 | -5 | 0 | -4
CC(=O)C1=C(O)C(=O)N(c2nnn(C)n2)C1c1cccs1 (configuration not stated) | -1 | -1 | 3.6* | 5
O=C(Nc1ccc(N2CCC(NCCc3ccccn3)CC2)cc1)c1cccc(Cl)c1 | -1 | -24 | 0 | 14
O=C(Cn1cc(/C=C2/NC(=O)NC2=O)c2ccccc21)Nc1ccc(F)cc1 | -1 | -7 | 0 | 6
COc1ccccc1NC(=O)c1cnc(Nc2ccccc2OC)c2ccccc12 | 1 | 45* | 1 | -5
COCCCNCC(=O)N1CCc2ccccc2C1 | 1 | -10 | 0 | 21
CC(CNC(=O)c1ccc2c(c1)CC(c1nc3ccc(-c4ccnc(N)n4)cc3[nH]1)CO2)c1ccccc1 (configuration not stated) | 0 | 41* | 1.9* | -2
COCCCN=C1NS(=O)(=O)c2ccccc21 | 0 | 0 | 1 | 12
Cc1c(C(=O)Nc2nc3ccccc3s2)sc2nc(C)n(C)c(=O)c12 | -2 | 45* | 0 | 0
CC(C)(C)OC(=O)NC(CCNC=C1C(=O)OC(C)(C)OC1=O)C(=O)O (configuration not stated) | -1 | 9 | 0 | 71*
Cc1cc(C(=O)COC(=O)c2cc(Cl)cc(Cl)c2)c(C)n1C | -1 | -8 | 0 | -1
COc1cc(OC)cc(C(=O)N/N=C(\C)CC(=O)NC2CCCCC2)c1 | 0 | 60* | 0 | -3
CCN(CC)CCNCC(=O)N1c2ccccc2CC1C (configuration not stated) | 5 | 5 | 0 | 19
COc1cccc2cc(-c3nc4ccccc4s3)c(=O)oc12 | -2 | 72* | 0 | 5
CCN=C1S/C(=C/c2ccc(-c3ccc(Cl)cc3C(=O)O)o2)C(=O)N1CC | 0 | -1 | 0 | -1
C=CCC(O)(CC=C)C(C)NCc1c(C(=O)N2CCOCC2)nc2c(C)cccn12 (configuration not stated) | 0 | 5 | 0 | 2

Screening data: PubChem, The Scripps Research Institute Molecular Screening Center
